This note sets out measurements from PubChem BioAssay AID1117361 (Southern Research Institute, 2015).

About 900 (25%) of roughly 3,600 compounds were called active. Only a sample is shown. Measured potencies and affinities stand elsewhere. Values without a mark were called inactive. How the calls were made is not given here.

This assay addresses Protein Tat (Human immunodeficiency virus type 1 group M subtype B (isolate HXB2)) (UniProt P04608). The assay can be described thus: HIV-1 Tat–TAR interaction blockers – biochemical, fluorescence polarization, FAM-labeled TAR RNA, counter-screen for Vif-APOBEC3G degradation inhibitor project, dose response (AID 1117361). Conditions: Tat-TAR RNA binding; series mostly up to 100 µM; inhibition: at the top concentration. (Fluorescence polarisation rises when a labelled molecule tumbles more slowly, as on binding a larger partner.)
With `O=C(N/C(=C/c1ccc(Cl)cc1)c1nc2ccccc2[nH]1)c1ccco1`, the “inhibition” value was 4.05%.
Take `COc1cccc(C(=O)Nc2nc3ccccc3[nH]2)c1`: the “inhibition” value was 10.9%.
Consider `CCN(CC)C(=O)CCNS(=O)(=O)c1ccc(C)cc1`, for which the “inhibition” value was 2.7%.
As to `Clc1ccc(-c2nnnn2-c2ccc(Cl)c(Cl)c2)cc1Cl`, the “inhibition” value was 4.73%.
Same read-out and setting: the figure for `CCc1nnc(SCC(=O)NC2CCCCC2)nc1CC` is 13.6%; for `Fc1ccc(-c2nnc(Cc3nnc(-c4ccc(F)cc4)o3)o2)cc1` it is 1.36%; for `O=C(NCc1ccc2c(c1)OCO2)c1cc2ncc(Br)cn2n1` it is 25.9%.
As for `Cc1ccc2c(c1C)NC(=O)C2(O)CC(=O)c1ccc2c(c1)OCO2` (stereo unspecified), the “inhibition” value was 2.73%.
Regarding `CCOc1ccc(N(CC(=O)NCCC2=CCCCC2)S(=O)(=O)c2ccccc2)cc1`, the result was inactive.
`CCNC(=O)OCC(CC)NC(=O)OCC(C)C` (stereo unspecified): the call was inactive.
For the compound `Cc1cc(C)cc(-c2nnc(SCC(=O)NCc3cccs3)o2)c1`, the call was inactive.
The same measure, in the same setting: the entry for `CCN(CC)c1ccc(/C=C2\C(=O)N(c3nnc(C)c(=O)[nH]3)N=C2C)cc1` is “inactive”.
On to `c1ccc(N2CCN(c3ccc4nncn4n3)CC2)nc1`, for which the “inhibition” value is 2.03%.
For the compound `Cc1noc(C)c1C(=O)N1CCN(c2ncccn2)CC1`, the “inhibition” value is 2.7%.
As for `CCCCc1ccc(-c2nc(N)n[nH]2)cc1`, the “inhibition” value was 1.35%.
Consider `COCCCN1CC23C=CC(O2)C(C(=O)O)C3C1=O` (stereo unspecified), for which the “inhibition” value is 8.11%.
In the case of `CC1CCN(c2ccc([N+](=O)[O-])c(SCCO)c2)CC1`, the call was inactive.
Regarding `Cc1ccc(S(=O)(=O)NCCCOC(=O)Nc2ccncc2)cc1`, the “inhibition” value is 7.5%.
As for `O=C(C1CCC(CNc2c(N3CCCCC3)c(=O)c2=O)CC1)N1CCN(C2CCCCC2)CC1` (stereo unspecified), the compound was called inactive.
On the same count and under the same terms, the entry for `O=C(CSc1nnnn1-c1ccc2c(c1)CCC2)Nc1ccc2c(c1)OCCO2` is “inactive”.
Take `CCOC(=O)c1c(NC(=O)Cn2nnc(-c3ccccc3Cl)n2)sc(C)c1C`: the “inhibition” value was 0.68%.
With `COC(=O)C1=CN(CC2CCCO2)C=C(C(=O)OC)C1c1ccccc1C(F)(F)F` (stereo unspecified), the “inhibition” value is 4.77%.
Same read-out and setting: next, `Cc1cnc(NC(=O)CSc2nnc(CNc3ccc(F)cc3)n2CC2CCCO2)s1` (stereo unspecified): 26.6%.
Take `COc1ccc(OC)c(NC(=O)CSc2nc3ccccc3c(=O)n2CC2CCCO2)c1` (stereo unspecified): the “inhibition” value is 1%.
Regarding `Cc1nn(Cc2ccccc2)c(C)c1C(=O)OCC(=O)c1cc(C)n(C2CC2)c1C`, the “inhibition” value was 12.2%.
Consider `[O-]/[N+](=C\C=C\c1ccccc1)c1ccccc1`, for which the compound was called inactive.
As for `COc1ccc(C2CC(C(F)(F)F)n3nc(C(=O)NCc4c(C)nn(C)c4C)c(Cl)c3N2)cc1` (stereo unspecified), the compound was classed as inactive.
Take `O=S1(=O)Nc2c(ccc3cccnc23)-c2ccccc21`: the “inhibition” value is 2.05%.
For `CCN(CC)c1ccc(NC2=C(Cl)C(=O)c3ccccc3C2=O)cc1`, the “inhibition” value is 6.6%.
On the same count and under the same terms, the figure for `O=C1CSC(c2cccnc2)N1Cc1cccnc1` (stereo unspecified) is 20.6%; for `COc1ccc(OCC(=O)O/N=C(\N)Cc2ccc(Cl)cc2)cc1` it is 0.68%.
With `CCOC(=O)CN(C(=O)CSc1nnc(COc2ccc(OC)cc2)n1CC)c1ccccc1`, the outcome was inactive.
As to `Oc1c(C(c2ccccc2)N2CCN(Cc3ccccc3)CC2)sc2ncnn12` (stereo unspecified), the outcome was inactive.
For `Fc1ccc(C(CCCn2nnc(-c3cccnc3)n2)c2ccc(F)cc2)cc1`, the compound was classed as inactive.
Same read-out and setting: next, `Cc1cc(CN2C(=O)c3ccccc3C2=O)cc(N2CCOCC2)c1`: “inactive”; `Cc1nc2cc(NC(=O)Nc3ccc(N4CCOCC4)cc3)ccc2n1C`: “inactive”.
Regarding `Oc1ccccc1/C=N/Nc1nccnc1Cl`, the “inhibition” value is 5.46%.
`COc1ccc(/C=C/c2nnc(NC(=O)CSc3ccc(C)cc3)s2)cc1`: the outcome was “inactive [at 50 µM]”.
For the compound `COC(=O)C(NC(=O)c1ccco1)(Nc1nc(C)cs1)C(F)(F)F` (stereo unspecified), the “inhibition” value was 8.78%.
As to `COC(=O)c1ccc(CSc2nc3ccccc3c(=O)n2-c2ccc(OC)c(OC)c2)o1`, the “inhibition” value was 3.38%.
As to `CCn1cc(C(=O)NCc2ccco2)c2cc(OC)c(OC)cc2c1=O`, the “inhibition” value is 2.73%.
On to `C=CCN1C(=O)CSc2ccc(C(=O)NCc3ccco3)cc21`, for which the “inhibition” value was 10.9%.
On to `COC(=O)c1cc(OC)c(OC)cc1NC(=O)c1ccco1`, for which the outcome was inactive.
On the same count and under the same terms, next, `C=CCN1C(=O)c2ccc(C(=O)N3CCN(c4ccccc4OC)CC3)cc2C1=O`: “inactive”; `CCOC(=O)C1=C(CNCCc2ccc(Cl)cc2)NC(=O)NC1c1ccc2c(c1)OCO2` (stereo unspecified): “inactive”.
Take `CCSc1nnc(NC(=O)c2ccc3ccccc3n2)s1`: the “inhibition” value was 7.43%.
Turning to `Cc1cc(C)n(-c2nc(Nc3ccccc3C(F)(F)F)nc(-n3nc(C)cc3C)n2)n1`, the result was inactive.
For the compound `O=C(CSc1ccc2nnc(-c3cccnc3)n2n1)NCC1CCCO1` (stereo unspecified), the result was inactive.
In the case of `Cc1c(NC(=O)/C(C#N)=C/C2CC=CCC2)c(=O)n(-c2ccccc2)n1C` (stereo unspecified), the “inhibition” value was 6.08%.
For `O=C(c1ccccc1Cl)N(C(=O)c1ccccc1Cl)c1nccc(-c2cccs2)n1`, the “inhibition” value was 6.08%.
As to `O=[N+]([O-])c1ccc(/C=N/Nc2nc(N3CCCC3)nc(N3CCCC3)n2)o1`, the “inhibition” value was 7.01%.
On to `Cc1ccccc1Cn1cc(NC(=O)c2cc(C3CC3)on2)cn1`, for which the “inhibition” value was 8.25%.
Take `CCOC(=O)N1CCN(C(=O)C2CCCN(S(=O)(=O)c3ccc(C)cc3)C2)CC1` (stereo unspecified): the “inhibition” value was 12.2%.
With `CCN1CCN(c2ccc(S(=O)(=O)N3CCCCC3)cc2NC(=O)Cc2ccc(Cl)c(Cl)c2)CC1`, the compound was called inactive.
On the same count and under the same terms, the entry for `Clc1ccc(Nc2nc(C3CC3)cs2)cc1` is “inactive”.
Turning to `CCN(c1cccc(C)c1)S(=O)(=O)c1cnc[nH]1`, the call was inactive.

The inhibition is the relative decrease from the control value, in per cent.
